In the supplement of paper PMC6555819:

Columns and labels:
Assay in all cases: PBM binding z-score (relative to random genomic background probes); higher = stronger binding; sequences stand for … in GC…GCGATTGACAGCGTAGAATGAAGG
[1] = test system: RARb homodimer (NR concentration 270 nM)
Procedure, shortened: (§1)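 On custom Agilent 4×180K arrays, double-stranded probes with 34-nt variable regions carried direct-repeat seeds, single-nucleotide variants, half-site ablations or random human genomic background. Ligand-free nuclear receptor dimers were applied for 1 h, and binding was read with antibodies against each partner (one per run). Binding z-scores come from regression-normalized fluorescence, with the random background probes as reference.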

[2] = test system: RARg:RXRa (NR concentration 270 nM, RXRa partner concentration 90 nM)
Procedure, shortened: as §1

[3] = test system: RARg homodimer (NR concentration 270 nM)
Procedure, shortened: as §1

[4] = test system: RXRa DBDmut IVT, anti-RXR (DBD mutation: RXRa K156A/R161A, NR concentration 90 nM)
Procedure, shortened: as §1

[5] = test system: RXRa homodimer (NR concentration 180 nM)
Procedure, shortened: as §1

[6] = test system: THRa:RXRa (NR concentration 90 nM, RXRa partner concentration 90 nM)
Procedure, shortened: as §1

[7] = test system: THRa homodimer (NR concentration 90 nM)
Procedure, shortened: as §1

[8] = test system: VDR homodimer (NR concentration 270 nM)
Procedure, shortened: as §1

Row | Sequence | PBM binding z-score [1] | PBM binding z-score [2] | PBM binding z-score [3] | PBM binding z-score [4] | PBM binding z-score [5] | PBM binding z-score [6] | PBM binding z-score [7] | PBM binding z-score [8]
1 | AGAATGAGGTTTCCAAAGATCAGGGAAACGCTTG | -0.579 | -0.0652 | -0.103 | -0.247 | 0.124 | -0.118 | -0.311 | -0.385
2 | TCACATAGGTAAATGCTAGGTGAAAGTCCGATCT | 0.255 | 0.301 | 0.189 | 1.17 | 0.654 | 1.31 | 0.359 | -0.199
3 | TCTAGCAGGACAGAGGGTCACTCAAGAGGTACGG | 2.77 | 2.39 | 2.11 | 0.168 | 2.48 | 1.86 | -0.03 | 0.674
4 | ACAGACATGTGAGTGAAGGTAACTCAGCTGGACG | -0.584 | 0.0591 | 0.117 | -0.191 | 0.317 | -0.00314 | -0.488 | -0.512
5 | TAGCCTAGGTCATGCGAGCCAGTATAGTGTCGGC | 2.67 | 3.75 | 3.79 | 0.876 | 3.03 | 2.98 | 1.03 | 0.235
6 | TCATATAGGTAACACAGGTGAAAGTCGGCATCTA | 1.12 | 1.13 | 0.999 | 1.73 | 1.55 | 1.36 | 0.518 | 0.493
7 | TAGCCTAGGTCAGATCGGGCCAGTTTACGCTATA | 1.83 | 2.54 | 3.36 | -0.346 | 1.21 | 3.76 | 0.0282 | -0.339
8 | AGAATGAGATTAAGATCAGGGAAACAGAATACAT | -0.523 | 0.0579 | 0.312 | -0.493 | -0.0987 | -0.0153 | -0.567 | -0.0769
9 | CCTTACGGGTCAAGCTTATAGCACGGGTGGTACG | 2.82 | 4.93 | 4.64 | 1.11 | 5.08 | 2.23 | -0.294 | 0.754
10 | ACAGACGGGTGATGAAGGTAACTCAGGCTATCAT | -0.00116 | -0.0351 | 0.218 | -0.512 | 0.0942 | 0.536 | 0.269 | -0.203
11 | AGAATGAGGTTAAGAACAGGGAAACAGAATACAT | 1.14 | 1.96 | 1.4 | 0.678 | 2.42 | 2.25 | 0.727 | 0.533
12 | GACACAGGGTCAAGGCCAGAGTACGCGTATTGAT | 3.64 | 5.52 | 5.02 | 2.59 | 6.19 | 3.64 | 0.875 | 2.13
13 | ATACGTAGGTTAGCTGGGGTCATTCAGACTAGGC | 3.71 | 4.03 | 3.01 | 1.65 | 5.42 | 4.9 | 2.74 | 4.13
14 | CACGAAAGGTCGTGCTCAGGTGAGTATACCAAAC | 2.88 | 5.37 | 4.66 | 2.24 | 5.36 | 3.96 | 1.18 | 1.46
15 | GCGACTGGGGCATCAGCAGGCTACCATAACTTAA | 0.21 | -0.0453 | 0.15 | -0.185 | -0.168 | -0.0992 | 0.158 | -0.693
16 | CCGTCTGGGGCAGAAAGGTTACCATACCATCCGG | 2.03 | 1.36 | 0.979 | -0.795 | 1.37 | 0.782 | -0.335 | -0.377
17 | ATACCAAGGTGTTCGTGAGGTCGTTGATACTAAC | 1.53 | 0.824 | 0.278 | 0.712 | 0.997 | 2.96 | 2.38 | 2.98
18 | GCGACTGTGGCATCAGCAGGTTACCATAACTTAA | 0.205 | -0.1 | -0.291 | -0.209 | 0.187 | 0.277 | 0.0891 | -0.501
19 | TCGAGTAGGTTAGGGGTATTCAGAATGGCGTCGA | 0.614 | 0.141 | -0.12 | 0.297 | 0.649 | 0.317 | 0.194 | 0.305
20 | GTAACAAGGTGAATAGGTCGTTGATGAGTAGGCG | 1.9 | 2.74 | 1.68 | 0.149 | 2.29 | 2.06 | 0.594 | 0.415
21 | ACAGACAGGTGAGTGTAGGTAACTCAGCTGGACG | -0.178 | 0.259 | 0.401 | -0.328 | 0.232 | 1.33 | -0.572 | -0.361
22 | TCGAGTAGGATAGGGGCATTCAGAATGGCGTCGA | 0.241 | -0.218 | -0.225 | 0.0984 | 0.155 | 0.209 | -0.171 | 0.237
23 | CCGACTGGGGCAGAAAGGTTAACATACCATCCGG | 2.42 | 1.95 | 1.84 | -0.366 | 2 | 1.09 | -0.284 | -0.0953
24 | GCGACTGGGGCATCTGCAGGTTACCATAACTTAA | 1.06 | 1.21 | 0.411 | -0.0161 | 0.555 | 1.14 | -0.146 | -0.456
25 | ATCGAAAGGTCGTGAGGAGAGTATACAGAAAGGC | 2.56 | 4.52 | 4.04 | 1.59 | 5.22 | 2.7 | 0.251 | 0.69
26 | ACTATTAGTTGACTTAGTGCAACCGATACGACGC | 0.207 | 0.552 | 0.65 | 0.565 | 0.369 | 0.0819 | -0.158 | 0.241
27 | TCTTGTAGATCAGGAGGTTAAGAAAGCTGGCCAA | 0.528 | 0.46 | 0.00207 | 0.445 | 1.29 | 0.711 | -0.548 | -0.308
28 | GATACAGGGTCAGCTAGAGTCCAGAGTATGGAAA | 3.02 | 5.59 | 4.41 | 1.39 | 4.32 | 2.88 | 0.377 | 1.58
29 | CGAACGAGGGCATGAGGTGATAGCAAATGCCGAT | 1.11 | 1.88 | 1.83 | 1.56 | 1.32 | 2.26 | 0.557 | 0.945
